Experimental data published in PubChem BioAssay AID1159580 (chemical genetic matrix, 2015).
Where “and” joins values, the source holds several entries; their conditions need not be identical. Equal entries are not always repeated. The campaign covered roughly 5,500 compounds. About 2,000 (36%) were called active. Roughly 18% stayed inconclusive and do not appear here. Rule as the data show it: active = normalized growth mostly below about 0.91 (no sharp cut-off); inconclusive = no clear call, values can overlap the other calls; inactive = mostly above about 0.92. This is one part of the list.

Test: chemical genetic growth profiling, strain panel (AID 1159580);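 also: tested at 20 µM; growth read once vehicle control cultures reached saturation at 30 °C; 1 = growth at the plate median or of vehicle wells; lower values mean less growth of the strain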
Details: growth OD

Measured: normalized growth

O=C(O)c1cc2cc(F)ccc2[nH]1
inactive: S. cerevisiae deletion strains, locus YJR075W, strain HOC1, active compounds read low 1.01 | S. cerevisiae deletion strains, locus YKL009W, strain mrt4, active compounds read low 1 | S. cerevisiae deletion strains, locus YKL068W, active compounds read low 1.01 | S. cerevisiae deletion strains, locus YKL085W, strain MDH1 (second series), active compounds read low 1.01 | S. cerevisiae deletion strains, locus YKL085W, strain MDH1, active compounds read low 1.01 | S. cerevisiae deletion strains, locus YKL160W, strain elf1, active compounds read low 0.974 | S. cerevisiae deletion strains, locus YKL190W, strain CNB1, active compounds read low 0.999 | S. cerevisiae deletion strains, locus YKR001C, strain vps1, active compounds read low 1.02 | S. cerevisiae deletion strains, locus YKR026C, strain gcn3, active compounds read low 0.949 | S. cerevisiae deletion strains, locus YKR091W, strain srl3, active compounds read low 0.968 | S. cerevisiae deletion strains, locus YLL001W, strain dnm1, active compounds read low 0.976 | S. cerevisiae deletion strains, locus YLL026W, active compounds read low 0.996 | S. cerevisiae deletion strains, locus YLL041C, strain sdh2, active compounds read low 0.97 | S. cerevisiae deletion strains, locus YLR027C, strain aat2, active compounds read low 0.99 | S. cerevisiae deletion strains, locus YLR039C, strain RIC1, active compounds read low 1.02 | S. cerevisiae deletion strains, locus YLR058C, strain SHM2, active compounds read low 1.01 | S. cerevisiae deletion strains, locus YLR102C, strain apc9, active compounds read low 1.02 | S. cerevisiae deletion strains, locus YLR113W, strain HOG1, active compounds read low 0.948 | S. cerevisiae deletion strains, locus YLR221C, strain rsa3, active compounds read low 0.986 | S. cerevisiae deletion strains, locus YLR258W, strain gsy2, active compounds read low 0.987 | S. cerevisiae deletion strains, locus YLR262C, strain YPT6 (second series), active compounds read low 1 | S. cerevisiae deletion strains, locus YLR262C, strain YPT6, active compounds read low 1.04 | S. cerevisiae deletion strains, locus YLR268W, strain sec22, active compounds read low 1.02 | S. cerevisiae deletion strains, locus YLR320W, strain mms22, active compounds read low 1.01 | S. cerevisiae deletion strains, locus YLR330W, strain CHS5, active compounds read low 1.01 | S. cerevisiae deletion strains, locus YLR342W, strain FKS1 (second series), active compounds read low 1.01 | S. cerevisiae deletion strains, locus YLR342W, strain FKS1, active compounds read low 0.98 | S. cerevisiae deletion strains, locus YLR357W, strain rsc2, active compounds read low 0.976 | S. cerevisiae deletion strains, locus YLR370C, strain arc18, active compounds read low 0.989 | S. cerevisiae deletion strains, locus YLR371W, strain rom2, active compounds read low 1.01 | S. cerevisiae deletion strains, locus YLR384C, strain iki3, active compounds read low 0.965 | S. cerevisiae deletion strains, locus YLR418C, strain cdc73, active compounds read low 1.05 | S. cerevisiae deletion strains, locus YML016C, strain PPZ1, active compounds read low 1.01 | S. cerevisiae deletion strains, locus YML032C, strain rad52, active compounds read low 1.02 | S. cerevisiae deletion strains, locus YML120C, strain ndi1, active compounds read low 0.995 | S. cerevisiae deletion strains, locus YML124C, strain tub3, active compounds read low 1.01 | S. cerevisiae deletion strains, locus YMR058W, strain fet3, active compounds read low 0.985 | S. cerevisiae deletion strains, locus YMR078C, strain ctf18, active compounds read low 1.02 | S. cerevisiae deletion strains, locus YMR125W, strain sto1, active compounds read low 0.948 | S. cerevisiae deletion strains, locus YMR129W, active compounds read low 0.982 | S. cerevisiae deletion strains, locus YMR205C, strain PFK2, active compounds read low 1.03 | S. cerevisiae deletion strains, locus YMR223W, strain ubp8, active compounds read low 1.02 | S. cerevisiae deletion strains, locus YMR231W, strain pep5, active compounds read low 0.992 | S. cerevisiae deletion strains, locus YMR263W, strain SAP30, active compounds read low 1.01 and 0.999 | S. cerevisiae deletion strains, locus YMR307W, strain GAS1, active compounds read low 1.05 | S. cerevisiae deletion strains, locus YNL067W, strain RPL9B, active compounds read low 1.02 | S. cerevisiae deletion strains, locus YNL071W, strain lat1, active compounds read low 0.984 | S. cerevisiae deletion strains, locus YNL128W, strain TEP1, active compounds read low 1 | S. cerevisiae deletion strains, locus YNL153C, strain GIM3, active compounds read low 1.01 | S. cerevisiae deletion strains, locus YNL175C, strain NOP13, active compounds read low 0.952 | S. cerevisiae deletion strains, locus YNL183C, strain NPR1, active compounds read low 0.908 | S. cerevisiae deletion strains, locus YNL197C, strain WHI3, active compounds read low 0.949 | S. cerevisiae deletion strains, locus YNL209W, strain ssb2, active compounds read low 0.983 | S. cerevisiae deletion strains, locus YNL224C, strain SQS1, active compounds read low 0.973 | S. cerevisiae deletion strains, locus YNL233W, strain BNI4, active compounds read low 1.01 | S. cerevisiae deletion strains, locus YNL248C, strain rpa49, active compounds read low 0.969 | S. cerevisiae deletion strains, locus YNL250W, strain rad50, active compounds read low 1.01 | S. cerevisiae deletion strains, locus YNL271C, strain bni1, active compounds read low 1.01 | S. cerevisiae deletion strains, locus YNL298W, strain CLA4, active compounds read low 1.03 | S. cerevisiae deletion strains, locus YNL307C, strain MCK1, active compounds read low 1.02 | S. cerevisiae deletion strains, locus YNL322C, strain KRE1 (second series), active compounds read low 0.99 | S. cerevisiae deletion strains, locus YNL322C, strain KRE1, active compounds read low 1.01 and 0.971 | S. cerevisiae deletion strains, locus YNR049C, strain mso1, active compounds read low 0.97 | S. cerevisiae deletion strains, locus YNR052C, strain pop2, active compounds read low 1.02 | S. cerevisiae deletion strains, locus YOL006C, strain TOP1, active compounds read low 1.05 | S. cerevisiae deletion strains, locus YOL012C, strain htz1 0.97 | S. cerevisiae deletion strains, locus YOL147C, strain pex11, active compounds read low 1.01 | S. cerevisiae deletion strains, locus YOR001W, strain rrp6, active compounds read low 0.961 | S. cerevisiae deletion strains, locus YOR061W, strain CKA2, active compounds read low 1.01 | S. cerevisiae deletion strains, locus YOR069W, strain VPS5, active compounds read low 0.998 | S. cerevisiae deletion strains, locus YOR070C, strain gyp1, active compounds read low 1 | S. cerevisiae deletion strains, locus YOR080W, strain dia2, active compounds read low 0.977 | S. cerevisiae deletion strains, locus YOR083W, strain WHI5 (second series), active compounds read low 0.964 | S. cerevisiae deletion strains, locus YOR083W, strain WHI5, active compounds read low 0.965 | S. cerevisiae deletion strains, locus YOR106W, strain vam3, active compounds read low 0.972 | S. cerevisiae deletion strains, locus YOR136W, strain idh2, active compounds read low 1.02 | S. cerevisiae deletion strains, locus YOR144C, strain elg1, active compounds read low 1.01 | S. cerevisiae deletion strains, locus YOR184W, strain ser1, active compounds read low 1.02 | S. cerevisiae deletion strains, locus YOR231W, strain MKK1, active compounds read low 0.986 | S. cerevisiae deletion strains, locus YOR265W, strain rbl2, active compounds read low 0.98 | S. cerevisiae deletion strains, locus YOR270C, strain vph1, active compounds read low 1.03 | S. cerevisiae deletion strains, locus YOR290C, strain snf2, active compounds read low 0.946 | S. cerevisiae deletion strains, locus YOR316C, strain cot1, active compounds read low 1.02 | S. cerevisiae deletion strains, locus YPL051W, strain arl3, active compounds read low 0.997 | S. cerevisiae deletion strains, locus YPL055C, strain LGE1, active compounds read low 1.01 and 1.02 | S. cerevisiae deletion strains, locus YPL078C, strain atp4, active compounds read low 0.956 | S. cerevisiae deletion strains, locus YPL106C, strain sse1, active compounds read low 0.938 | S. cerevisiae deletion strains, locus YPL240C, strain hsp82, active compounds read low 0.963 | S. cerevisiae deletion strains, locus YPL241C, strain CIN2, active compounds read low 0.992 and 0.993 | S. cerevisiae deletion strains, locus YPL256C, strain CLN2, active compounds read low 1.01 | S. cerevisiae deletion strains, locus YPR119W, strain clb2, active compounds read low 1.01 | S. cerevisiae deletion strains, locus YPR141C, strain kar3, active compounds read low 1.01 | S. cerevisiae deletion strains, locus YPR163C, strain tif3, active compounds read low 1.01 | S. cerevisiae deletion strains, locus YPR167C, strain met16, active compounds read low 1.02 | S. cerevisiae deletion strains, strain wtn01, active compounds read low 1.02 | S. cerevisiae strains, strain wild type, active compounds read low 0.979
